In all, about 340,000 compounds went through this assay and about 1,700 (0.5%) were called active. This is one part of a sample in which actives are shown more often than they occur. Values without a mark were called inactive. No stated cut-off is given here; in the data, active means inhibition above about 36%; inactive means the rest.

The target of this assay is Serine protease HTRA1 (Homo sapiens) (UniProt Q92743). In words: inhibition of human HTRA1 peptidase – biochemical, fluorescence polarization, HTS, primary screen (AID 504803).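 Further: 0% = enzyme with DMSO and 100% = wells lacking enzyme.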 Particulars: recombinant HTRA1, FP-rhodamine activity-based probe, at 5.96 µM, hits give high values. Background: Fluorescence polarisation rises when a labelled molecule tumbles more slowly, as on binding a larger partner.
Sequence of Serine protease HTRA1 (Homo sapiens) (Q92743 whole entry, looked up): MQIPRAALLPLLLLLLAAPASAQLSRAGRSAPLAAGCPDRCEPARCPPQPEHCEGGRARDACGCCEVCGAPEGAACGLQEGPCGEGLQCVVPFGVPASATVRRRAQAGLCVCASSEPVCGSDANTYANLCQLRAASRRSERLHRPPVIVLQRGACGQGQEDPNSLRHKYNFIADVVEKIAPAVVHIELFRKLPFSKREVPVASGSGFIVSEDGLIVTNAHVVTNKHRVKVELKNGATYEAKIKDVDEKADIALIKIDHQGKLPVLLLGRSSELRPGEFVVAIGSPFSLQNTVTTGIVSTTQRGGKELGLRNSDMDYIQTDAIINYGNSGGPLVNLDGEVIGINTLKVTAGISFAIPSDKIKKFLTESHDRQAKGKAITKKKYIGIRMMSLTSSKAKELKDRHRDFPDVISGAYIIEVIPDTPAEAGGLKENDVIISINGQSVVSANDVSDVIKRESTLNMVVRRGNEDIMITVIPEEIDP
In the case of `CN1OC[C@@H]2CN[C@H](c3ccc(-c4ccccc4)cc3)C[C@@H]21`, the inhibition – broadly, the relative decrease from the control value, in per cent – is -1.81%. Take `Clc1ccc(C2=CSC3=Nc4cccc5cccc(c45)N23)cc1`: the inhibition is 44.2% (active). As for `CC1CCCN(CC(O)COCc2ccccc2)C1` (stereo unspecified), the figure is 1.82%; as for `CCn1c(SCC(=O)N/N=C/c2ccncc2)nc2ccccc21`, 4.65%. `O=C1[C@H]2[C@@H](c3ccc(C(F)(F)F)cc3)N[C@]3(CCCN(Cc4ccc(Cl)cc4)C3=O)[C@H]2C(=O)N1Cc1ccccc1`: the inhibition is -39.5%. For the compound `COCOCCn1cc(CN2CCS(=O)(=O)N(Cc3ccc(-c4ccc(OC)cc4)cc3)C(CC(C)C)C2=O)nn1` (stereo unspecified), the inhibition was -16.7%. The result for `CCc1ccc2c(c1)C1(NN=C(c3ccccc3)S1)C(=O)N2` (stereo unspecified) reads 60.5% (active); that for `CCN(CC)c1ccc(/C=N/NC(=O)c2cnccn2)c(O)c1`, 11.4%; that for `CCc1cccc(CC)c1N1C(=O)CC(Sc2ccccc2N)C1=O` (stereo unspecified), 2.44%. The result for `N#C/C(=C\c1ccc(O)c(O)c1)C(=O)NCc1ccccc1` reads 59.1% (active); that for `COc1cccc2cc(-c3cc(=O)oc4cc(C)c(O)cc34)oc12`, -8.58%; that for `CCN1CCCC1CNC(=O)c1ccc2c(c1)NC(=O)/C(=C\c1ccccc1F)S2` (stereo unspecified), -43.1%. The result for `Cc1noc(C)c1S(=O)(=O)N(C)C[C@H]1OCCCC[C@@H](C)Oc2ccc(NC(=O)CCCN(C)C)cc2C(=O)N([C@H](C)CO)C[C@@H]1C` reads 1.73%. For the compound `Cc1ccn(CC(=O)NC2CCCN(Cc3ccccc3F)C2)n1` (stereo unspecified), the inhibition was 0.25%. As for `Cc1c(CCC(=O)O)c(=O)oc2c(C)c(OCc3ccccc3Cl)ccc12`, the figure is -1.83%; as for `O=C1c2ccccc2C(=O)c2c1cccc2N1CCN(Cc2ccccc2)CC1`, 62% (active).

Regarding `COc1ccc(C=C2CCC3C(CCCC34OCCO4)C2=O)cc1` (stereo unspecified), the inhibition was -8.69%. `COc1ccc(C(=O)c2oc3ccc(Br)cc3c2NC(C)=O)cc1`: the inhibition was -1.73%. The result for `O=C(COC(=O)/C=C/c1cccc(Cl)c1)NCCc1ccccc1` reads 4.91%; that for `COc1ccc(-c2cc(C(=O)N/N=C/c3cccnc3)c3ccccc3n2)c(OC)c1`, -18%. The result for `CNC(=S)NNC(=O)c1sccc1OCc1ccccc1` reads 5.29%; that for `Cc1cc(C(=O)OCC(=O)N2c3ccccc3NC(=O)C2(C)C)c(C)n1-c1ccccc1`, -25.2%.

With `CC(C)C1CCN(C(=O)C2CCC(=O)N(C3CCCCCC3)C2)CC1` (stereo unspecified), the inhibition was 4.4%.

With `O=C(OCc1cn([C@H]2C[C@H](c3ccccc3)N(C(=O)c3cccs3)C[C@@H]2O)nn1)c1ccccc1`, the inhibition is -11.7%. As for `COCCn1c(SCC(=O)Nc2ccc(F)cc2F)nc2c(c1=O)SCC2`, the inhibition is -1.19%. As for `C[C@@H]1CN([C@H](C)CO)S(=O)(=O)c2ccc(C#C[C@@H](C)O)cc2O[C@@H]1CN(C)Cc1ccc(-c2ccccc2)cc1`, the inhibition is -54%. For the compound `CCOC(=O)C1=C(O)/C(=C/c2cc(C)n(-c3ccccc3)c2C)N=C1C`, the inhibition is 20.9%. As for `O=C(NCCc1cccc(F)c1)C1CC(O)CN1C(=O)Nc1ccccc1` (stereo unspecified), the figure is 0.16%. As for `Cc1ccc(NC(=O)c2ccco2)cc1`, the figure is 1.31%; as for `O=C(CN1CCN(S(=O)(=O)c2cc(Cl)ccc2Cl)CC1)c1ccc(O)c(O)c1`, 39.9% (active). Regarding `O=C(Nc1ccc(OC(F)(F)F)cc1)c1ccc2c(c1)no[n+]2[O-]`, the inhibition was 42.3% (active).

For `Nc1ccccc1-c1nc2ccncc2[nH]1`, the inhibition is -6.2%. Take `CNC(=O)c1ccc(CN(C)C(=O)c2cc(C3CC3)nc3c2cnn3C(C)C)cc1`: the inhibition was -4.2%. As for `COc1ccc(NS(=O)(=O)c2cc(NC(=O)CC(=O)c3ccc([N+](=O)[O-])cc3)ccc2C)cc1`, the figure is 45.4% (active); as for `COc1ccc(S(=O)(=O)N(C)C[C@H]2OCc3cnnn3CCCC(=O)N([C@H](C)CO)C[C@H]2C)cc1`, 0.5%. As for `Cc1cc(=O)oc2cc(OCC(=O)N3CCN(c4ccc(F)cc4)CC3)c(Cl)cc12`, the figure is 4.27%; as for `CC1(c2cccc(N)c2)OCCO1`, 4.7%; as for `COc1cccc2c(O)cc(=O)n(C)c12`, -0.49%.

With `COc1ccccc1-c1n[nH]nc1C1=CC(=O)CC(C)(C)C1`, the inhibition is 3.87%. Turning to `O=C(Nc1cc(S(=O)(=O)N2CCOCC2)ccc1Cl)c1cc(=O)c2ccccc2o1`, the inhibition is -4.07%. As for `Clc1ccccc1CSc1nnc(-c2ccco2)c(-c2ccco2)n1`, the figure is 49.6% (active); as for `COc1cccc(OC)c1C(=O)Nc1nnc(C(C)C)s1`, -2.63%. `CC(C)CC1C(=O)N(Cc2cn(CC3CCCCC3)nn2)CCS(=O)(=O)N1Cc1ccc(-c2ccc(Cl)cc2)cc1` (stereo unspecified): the inhibition is -45.3%. The result for `CC(CC(=O)N1CCN(c2ccccc2)CC1)c1ccccc1` (stereo unspecified) reads -0.5%. As for `CC[C@@H]1Cc2cc(O)ccc2C2=C1c1ccc(O)cc1C[C@H]2CC`, the figure is 44.3% (active). As for `CN(Cc1c(F)cccc1Cl)C(=O)COC(=O)Cn1cnc2ccccc2c1=O`, the figure is 2.48%; as for `O=C(Nc1nnc(SCc2ccccc2Cl)s1)c1cccc([N+](=O)[O-])c1`, -3.08%; as for `COc1cc(C)c(CN2CCN(C(=O)CCC(=O)c3ccc(C)s3)CC2)cc1OC`, 6.95%. In the case of `CCCn1c(C)cc(-c2csc(NC(=O)CCc3nc4ccccc4c(=O)[nH]3)n2)c1C`, the inhibition was -3.91%. As for `CCC(CO)Oc1cc(NC(=O)c2cccc3ccccc23)c2ncn(C(C)C)c2c1` (stereo unspecified), the figure is -25%; as for `O=C(N/N=C\c1cccnc1)c1cc(-c2ccccc2)nc2c(Cl)cccc12`, -44%. Consider `COc1cccc2sc(NNC(=O)c3nc4ccccc4s3)nc12`, for which the inhibition was 39.4% (active).

Turning to `C[C@@H]1CN([C@H](C)CO)C(=O)CCCn2nncc2CO[C@@H]1CN(C)S(=O)(=O)c1cccc(C#N)c1`, the inhibition is 4.09%. For `C[C@@H]1CN([C@@H](C)CO)C(=O)CCCn2nncc2CO[C@H]1CN(C)C(=O)Nc1ccc(C(F)(F)F)cc1`, the inhibition is -1.93%. The result for `O=C1CSC(=S)N1/N=C/c1ccc(O)c([N+](=O)[O-])c1` reads 13.7%; that for `COc1cccc2c1C(=O)c1c(O)c3c(c(O)c1C2=O)CC(O)(C(C)=NNC(=O)c1ccc(Cl)c(Cl)c1)CC3OC1CC(N)C(O)C(C)O1` (stereo unspecified), 70.5% (active).

(Values after PubChem BioAssay AID504803 (The Scripps Research Institute Molecular Screening Center, 2011).)
